34 molecules from PubChem BioAssay (EPA / NIEHS) can be followed below.

Experiment [1] deals with human CYP2C9, CYP2C9 (gene 1559) (UniProt P11712). Description: NVS_ADME_hCYP2C9: NovaScreen (NVS) CYP450-related Enzyme Activity (ADME) Assay for human CYP2C9 (AID 2283108). An outline of the steps: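 Cell-free assay of recombinant human CYP2C9 produced in Sf9 cells, with enzyme activity read by fluorescence intensity 0.75 h after compound addition. Loss of signal versus an acetonitrile negative control indicates inhibition. Primary screen used 10 uM in duplicate; actives were retested in concentration series.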
human CYP2C9, CYP2C9 (gene 1559), sequence (P11712 whole entry, looked up): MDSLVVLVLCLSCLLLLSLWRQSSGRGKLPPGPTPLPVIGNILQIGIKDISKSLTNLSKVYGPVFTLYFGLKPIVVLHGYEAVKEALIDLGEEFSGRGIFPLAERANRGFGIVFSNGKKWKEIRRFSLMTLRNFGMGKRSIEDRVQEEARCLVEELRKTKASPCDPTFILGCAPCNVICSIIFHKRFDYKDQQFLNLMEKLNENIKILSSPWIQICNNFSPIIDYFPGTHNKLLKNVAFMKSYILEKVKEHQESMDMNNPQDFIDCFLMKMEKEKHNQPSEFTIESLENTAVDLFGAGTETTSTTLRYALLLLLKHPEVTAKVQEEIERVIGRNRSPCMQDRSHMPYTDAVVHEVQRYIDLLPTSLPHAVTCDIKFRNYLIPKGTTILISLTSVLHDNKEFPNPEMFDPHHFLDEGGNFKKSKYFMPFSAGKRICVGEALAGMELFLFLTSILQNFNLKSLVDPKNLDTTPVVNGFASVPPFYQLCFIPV

The target in experiment [2] is Cytochrome P450 2C19 (Homo sapiens) (UniProt P33261). Kind of experiment: NVS_ADME_hCYP2C19: NovaScreen (NVS) CYP450-related Enzyme Activity (ADME) Assay for human CYP2C19 (AID 2283113).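 For AC50: potency for inhibition seen as loss of fluorescent signal.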 The procedure, abridged:
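Recombinant insect-cell-expressed enzyme, fluorescent substrate, 1 h after chemical addition, fluorescence intensity. Baseline = acetonitrile vehicle; activity scored as signal loss. Primary HTS single concentration 10 uM, duplicate; actives retested in concentration series.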

For experiment [3], the target named is human Beta-secretase (BACE), BACE1 (gene 23621) (UniProt P56817). Kind of experiment: NVS_ENZ_hBACE: NovaScreen (NVS) Enzymatic Assay for human Beta-secretase (BACE) (AID 2283140).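 Note: hits are inhibitors that reduce fluorescent substrate signal versus DMSO.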 The procedure, abridged:
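Recombinant BACE1 (SF9 extract) incubated with compound and fluorescent substrate, 1 h. Plates carried positive and DMSO negative controls. Initial single dose 25 uM, duplicate; confirmation by concentration series.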

Experiment [4] concerns the target human AKT serine/threonine Kinase 1 (AKT1), AKT1 (gene 207) (UniProt P31749). Description: NVS_ENZ_hAKT1: NovaScreen (NVS) Enzymatic Assay for human AKT serine/threonine Kinase 1 (AKT1) (AID 2283138). The procedure, abridged: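 Signal loss relative to DMSO, measured by fluorescence after electrophoretic separation of substrate and product, indicates inhibition of recombinant enzyme. Readings at 1 h; screening at 25 uM, follow-up curves up to 50 uM.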

The target of experiment [5] is Caspase-3 (Homo sapiens) (UniProt P42574). Kind of experiment: NVS_ENZ_hCASP3: NovaScreen (NVS) Enzymatic Assay for human Caspase 3 (CASP3) (AID 2283139). The procedure, abridged: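 Recombinant human caspase-3 from E. coli with a fluorogenic substrate, read by fluorescence 1 h after dosing. Primary screen in duplicate at 25 uM. Actives (for example ≥30% inhibition) rerun as concentration-response up to 50 uM.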
Caspase-3 (Homo sapiens), sequence (P42574 whole entry, looked up): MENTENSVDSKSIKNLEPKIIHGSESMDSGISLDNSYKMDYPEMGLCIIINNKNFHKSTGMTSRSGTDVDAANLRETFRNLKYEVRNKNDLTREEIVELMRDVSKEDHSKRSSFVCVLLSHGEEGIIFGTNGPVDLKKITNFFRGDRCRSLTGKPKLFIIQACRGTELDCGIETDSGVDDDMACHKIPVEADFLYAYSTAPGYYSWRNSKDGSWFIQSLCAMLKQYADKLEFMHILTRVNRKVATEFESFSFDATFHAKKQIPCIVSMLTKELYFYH

The target in experiment [6] is human AKT serine/threonine Kinase 2 (AKT2), AKT2 (gene 208) (UniProt P31751). Description: NVS_ENZ_hAKT2: NovaScreen (NVS) Enzymatic Assay for human AKT serine/threonine Kinase 2 (AKT2) (AID 2283141). As for the experimental part:
NVS_ENZ_hAKT2 is a biochemical, single-readout assay that uses extracted gene-proteins in a cell-free assay. Measurements were taken 1 hour after chemical dosing in a 384-well plate.NVS_ENZ_hAKT2 is one of one assay component(s) measured or calculated from the NVS_ENZ_hAKT2 assay. It is designed to make measurements of enzyme activity, a form of enzyme reporter, as detected with fluorescence intensity signals by Fluorescence and electrophoretic mobility shift technology.Data from the assay component NVS_ENZ_hAKT2 was analyzed into 1 assay endpoint. This assay endpoint, NVS_ENZ_hAKT2, was analyzed in the positive analysis fitting direction relative to DMSO as the negative control and baseline of activity. Using a type of enzyme reporter, loss-of-signal activity can be used to understand changes in the enzymatic activity as they relate to the gene AKT2. Furthermore, this assay endpoint can be referred to as a primary readout, because this assay has produced multiple assay endpoints where this one serves a enzymatic activity function. To generalize the intended target to other relatable targets, this assay endpoint is annotated to the kinase intended target family, where the subfamily is serine/threonine kinase. […]

Experiment [7] addresses Cytochrome P450 3A4 (Homo sapiens) (UniProt P08684). Kind of experiment: NVS_ADME_hCYP3A4: NovaScreen (NVS) CYP450-related Enzyme Activity (ADME) Assay for human CYP3A4 (AID 2283110). An outline of the steps:
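Cell-free assay using insect-cell-expressed human CYP3A4 with a fluorogenic substrate; fluorescence intensity was read 0.33 hour after dosing. Loss of signal relative to acetonitrile vehicle indicated inhibition. Primary single-concentration screen at 10 uM, in duplicate, then concentration series.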

In experiment [8] the target is human Caspase 5 (CASP5), CASP5 (gene 838) (UniProt P51878). Description: NVS_ENZ_hCASP5: NovaScreen (NVS) Enzymatic Assay for human Caspase 5 (CASP5) (AID 2283137). As for the experimental part: NVS_ENZ_hCASP5 is a biochemical, single-readout assay that uses extracted gene-proteins from E. coli in a cell-free assay. Measurements were taken 2 hours after chemical dosing in a 96-well plate.NVS_ENZ_hCASP5 is one of one assay component(s) measured or calculated from the NVS_ENZ_hCASP5 assay. It is designed to make measurements of enzyme activity, a form of enzyme reporter, as detected with fluorescence intensity signals by Fluorescence technology.Data from the assay component NVS_ENZ_hCASP5 was analyzed into 1 assay endpoint. This assay endpoint, NVS_ENZ_hCASP5, was analyzed in the positive analysis fitting direction relative to DMSO as the negative control and baseline of activity. Using a type of enzyme reporter, loss-of-signal activity can be used to understand changes in the enzymatic activity as they relate to the gene CASP5. Furthermore, this assay endpoint can be referred to as a primary readout, because this assay has produced multiple assay endpoints where this one serves a enzymatic activity function. To generalize the intended target to other relatable targets, this assay endpoint is annotated to the protease intended target family, where the subfamily is cysteine protease.
human Caspase 5 (CASP5), CASP5 (gene 838), sequence (P51878 whole entry, looked up): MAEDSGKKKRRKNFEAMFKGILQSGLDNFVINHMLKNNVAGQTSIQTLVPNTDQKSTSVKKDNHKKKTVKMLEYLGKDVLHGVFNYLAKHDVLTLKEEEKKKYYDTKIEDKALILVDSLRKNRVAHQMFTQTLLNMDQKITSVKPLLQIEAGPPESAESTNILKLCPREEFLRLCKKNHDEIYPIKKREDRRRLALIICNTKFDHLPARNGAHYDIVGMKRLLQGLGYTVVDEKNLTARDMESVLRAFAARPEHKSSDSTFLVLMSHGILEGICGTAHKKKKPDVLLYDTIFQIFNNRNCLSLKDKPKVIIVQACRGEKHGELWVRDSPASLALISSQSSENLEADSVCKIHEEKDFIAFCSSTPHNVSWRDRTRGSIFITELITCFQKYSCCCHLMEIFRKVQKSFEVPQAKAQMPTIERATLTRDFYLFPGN
Binding assays used specific radioligands (tritiated, iodinated) with non-radioactive competitive displacement ligands in agonist or antagonist protocols (as indicated) and various reference compounds and inhibitors to titrate specific binding to receptors and transporters. Most enzyme assays (CYPs, kinases, phosphatases, proteases, HDACs) used recombinant protein and specific substrates (fluorescence mostly, some colorimetric and radioactive) and inhibitors, followed by a biochemical separation of substrate and product. All assays for the biochemical HTS were initially run in duplicate at a single concentration (10 uM for CYP450 assays and 25 uM for all others). Assay-chemical combinations meeting a pre-defined threshold (e.g., 30% inhibition and other criteria defined below) were then run in singleton concentration-response format with maximum concentration of 20 uM for CYPs and 50 uM for all others. Each assay was run with positive and negative controls, and concurrent controls on every plate. The follow-up (secondary) screen tested active chemical-pairs in concentration series, as well as a few additional assays not tested in the primary screen, some selected negative inactives, and several cases re-run in the concentration series for confirmatory purposes.

Experiment [9] deals with human Caspase 4 (CASP4), CASP4 (gene 837) (UniProt P49662). Description: NVS_ENZ_hCASP4: NovaScreen (NVS) Enzymatic Assay for human Caspase 4 (CASP4) (AID 2283143). An outline of the steps:
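The cell-free assay used E. coli-expressed enzyme with a fluorogenic substrate, read 2 h after dosing. Signal loss was scored versus DMSO. Screening was in duplicate at 25 uM, then singleton concentration-response up to 50 uM.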

The target of experiment [10] is human Acid Phosphatase 1 (ACP1), ACP1 (gene 52) (UniProt P24666). Description: NVS_ENZ_hACP1: NovaScreen (NVS) Enzymatic Assay for human Acid Phosphatase 1 (ACP1) (AID 2283136). An outline of the steps:
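Recombinant enzyme expressed in Sf9 cells, tested cell-free; activity read by fluorescence with electrophoretic mobility shift separation of substrate and product, 1.5 h after dosing. Primary screen in duplicate at 25 uM, actives then run in concentration series; loss of signal versus DMSO.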

Records with an inconclusive call do not appear. Activity calls are given as the source filed them. Rule for the calls: active = hit-call score of the fitted dose curve at least 0.9, where 1 is the maximum; inconclusive = response in the unintended direction; inactive = score below 0.9.

human AKT serine/threonine Kinase 1 (AKT1), AKT1 (gene 207), sequence (P31749 whole entry, looked up): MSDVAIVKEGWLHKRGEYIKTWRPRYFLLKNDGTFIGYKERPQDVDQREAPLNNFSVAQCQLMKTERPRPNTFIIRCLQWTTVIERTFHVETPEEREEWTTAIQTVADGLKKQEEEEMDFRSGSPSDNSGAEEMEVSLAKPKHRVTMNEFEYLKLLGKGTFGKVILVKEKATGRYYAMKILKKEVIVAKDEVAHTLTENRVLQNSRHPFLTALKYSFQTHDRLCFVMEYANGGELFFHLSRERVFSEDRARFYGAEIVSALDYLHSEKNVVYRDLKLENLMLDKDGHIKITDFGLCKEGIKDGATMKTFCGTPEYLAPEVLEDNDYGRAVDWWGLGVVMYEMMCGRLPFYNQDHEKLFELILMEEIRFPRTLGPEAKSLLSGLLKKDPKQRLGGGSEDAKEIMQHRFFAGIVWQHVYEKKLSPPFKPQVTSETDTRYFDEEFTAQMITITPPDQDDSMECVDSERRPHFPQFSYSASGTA
human Beta-secretase (BACE), BACE1 (gene 23621), sequence (P56817 whole entry, looked up): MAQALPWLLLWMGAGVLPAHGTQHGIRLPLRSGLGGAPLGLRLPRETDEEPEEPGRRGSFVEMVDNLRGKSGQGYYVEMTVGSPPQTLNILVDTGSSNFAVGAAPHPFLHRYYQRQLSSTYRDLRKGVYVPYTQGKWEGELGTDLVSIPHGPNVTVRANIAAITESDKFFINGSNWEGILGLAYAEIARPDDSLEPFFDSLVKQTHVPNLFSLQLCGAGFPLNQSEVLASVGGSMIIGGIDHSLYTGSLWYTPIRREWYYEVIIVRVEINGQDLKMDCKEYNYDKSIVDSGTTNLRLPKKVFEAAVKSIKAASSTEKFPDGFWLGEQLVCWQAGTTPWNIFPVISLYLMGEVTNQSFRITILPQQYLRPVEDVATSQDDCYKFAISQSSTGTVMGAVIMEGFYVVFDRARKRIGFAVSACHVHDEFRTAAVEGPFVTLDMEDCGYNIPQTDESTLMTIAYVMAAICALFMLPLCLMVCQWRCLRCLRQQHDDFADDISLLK
Cytochrome P450 3A4 (Homo sapiens), sequence (P08684 whole entry, looked up): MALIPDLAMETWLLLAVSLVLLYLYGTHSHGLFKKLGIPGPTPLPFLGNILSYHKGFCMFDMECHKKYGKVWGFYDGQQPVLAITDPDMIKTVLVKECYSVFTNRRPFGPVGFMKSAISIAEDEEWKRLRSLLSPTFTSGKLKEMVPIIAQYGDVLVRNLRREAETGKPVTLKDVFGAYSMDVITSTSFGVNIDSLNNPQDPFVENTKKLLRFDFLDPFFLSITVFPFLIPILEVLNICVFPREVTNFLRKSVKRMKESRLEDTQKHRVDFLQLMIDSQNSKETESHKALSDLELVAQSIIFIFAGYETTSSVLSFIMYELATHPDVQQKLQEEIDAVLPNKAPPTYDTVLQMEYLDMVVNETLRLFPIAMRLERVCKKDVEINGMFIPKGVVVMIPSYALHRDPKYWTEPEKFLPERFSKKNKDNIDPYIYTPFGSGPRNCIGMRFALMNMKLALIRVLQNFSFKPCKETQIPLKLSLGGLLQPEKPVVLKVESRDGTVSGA
human Caspase 4 (CASP4), CASP4 (gene 837), sequence (P49662 whole entry, looked up): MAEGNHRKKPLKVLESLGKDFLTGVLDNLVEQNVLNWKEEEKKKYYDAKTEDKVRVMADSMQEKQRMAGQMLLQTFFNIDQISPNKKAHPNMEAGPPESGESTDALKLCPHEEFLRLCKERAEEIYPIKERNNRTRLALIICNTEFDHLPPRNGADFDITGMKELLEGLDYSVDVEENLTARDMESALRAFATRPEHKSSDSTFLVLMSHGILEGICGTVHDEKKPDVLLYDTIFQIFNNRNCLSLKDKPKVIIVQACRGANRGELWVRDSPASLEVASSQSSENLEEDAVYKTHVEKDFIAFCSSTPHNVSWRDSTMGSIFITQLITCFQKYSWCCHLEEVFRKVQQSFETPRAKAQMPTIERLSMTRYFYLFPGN
human AKT serine/threonine Kinase 2 (AKT2), AKT2 (gene 208), sequence (P31751 whole entry, looked up): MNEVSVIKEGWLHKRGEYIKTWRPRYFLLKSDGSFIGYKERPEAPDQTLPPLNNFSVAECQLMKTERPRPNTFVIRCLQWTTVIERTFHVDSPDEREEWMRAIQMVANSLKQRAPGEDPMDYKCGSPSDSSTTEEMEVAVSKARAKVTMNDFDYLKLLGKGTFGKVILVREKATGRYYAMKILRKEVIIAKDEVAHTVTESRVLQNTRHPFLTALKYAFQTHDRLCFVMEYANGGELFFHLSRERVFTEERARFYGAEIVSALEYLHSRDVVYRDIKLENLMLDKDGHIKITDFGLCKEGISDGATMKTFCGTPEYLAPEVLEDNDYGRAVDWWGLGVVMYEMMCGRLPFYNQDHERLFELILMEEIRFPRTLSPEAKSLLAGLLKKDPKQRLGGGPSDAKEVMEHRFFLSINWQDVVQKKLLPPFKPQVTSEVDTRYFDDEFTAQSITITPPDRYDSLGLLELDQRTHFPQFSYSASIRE
human Acid Phosphatase 1 (ACP1), ACP1 (gene 52), sequence (P24666 whole entry, looked up): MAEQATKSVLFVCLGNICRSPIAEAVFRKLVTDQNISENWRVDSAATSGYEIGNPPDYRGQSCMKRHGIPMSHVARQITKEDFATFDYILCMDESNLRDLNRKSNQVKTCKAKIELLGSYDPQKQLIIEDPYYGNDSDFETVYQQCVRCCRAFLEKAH

Consider `CC#C[C@]1(O)CC[C@H]2[C@@H]3CCC4=CC(=O)CCC4=C3[C@@H](c3ccc(N(C)C)cc3)C[C@@]21C`, for which the AC50 (as a rule, the concentration giving half of the maximal activity seen) in [1] was 4.12 µM (active); in experiment [2], 3.91 µM (active).
In the case of `CCCCCCCCCCCCCC[N+](C)(C)C`, the figures for the AC50 in [2] and in experiment [3] were 2.73 µM (active) and 4.96 µM (active), respectively.
With `c1ccc2c(c1)Cc1ccccc1-2`, the result in experiment [3] was inactive.
For the molecule `Nc1cccc2c(N)cccc12`, the concentration at half-maximal activity (AC50) in [1] is 6.16 µM (active); in experiment [2] it was 3.08 µM (active); in [4], 3.13 µM (active); in [3] it was 19.5 µM (active).
As to `C#C[C@]1(O)CC[C@H]2[C@@H]3CCC4=CC(=O)CC[C@@H]4[C@H]3CC[C@@]21C`, the AC50 in [2] is 3.13 µM (active).
Take `CC(O)CO` (centres undefined): the molecule was classed as inactive in [5].
In the case of `N#C[C@@H]1CC(F)(F)CN1C(=O)CNC1CC2CCC(C1)N2c1ncccn1` (some centres undefined), the molecule was classed as inactive in experiment [4] and in [6].
For the molecule `ClC1=C(Cl)C(Cl)(Cl)C(Cl)=C1Cl`, the outcome in [2] was inactive.
Consider `COC(=O)CCCCC(=O)OC`, for which, in [3], the molecule was classed as inactive.
Regarding `COc1ccc([N+](=O)[O-])cc1N`, in experiment [2], the molecule was called inactive.
With `CC[C@H](C)[C@@H](C(=O)O)n1sc2ccccc2c1=O`, in experiment [2], the half-maximal activity concentration (AC50) is 13.4 µM (active).
On to `CCCOc1sc(C(=O)N2CCC(c3cc(CN)ccc3F)CC2)c(C)c1Br`, for which the AC50 was 1.92 µM (active) in [1], 14.4 µM (active) in [7], 0.68 µM (active) in [2] and 4.17 µM (active) in experiment [3].
On to `CC(C)(C)c1ccc(O)c(C(C)(C)C)c1`, for which the molecule was classed as inactive in experiment [3].
Take `NC(=O)N(O)[C@@H]1C=C[C@H](Oc2cccc(Oc3ccc(F)cc3)c2)C1`: the AC50 was 4.62 µM (active) in [7] and 0.644 µM (active) in [2].
In the case of `c1ccc2cc3c(ccc4ccccc43)cc2c1`, the result in experiment [8] was inactive.
On to `CCCCC(CC)COC(=O)CCCCC(=O)OCc1ccccc1` (centres undefined), for which the concentration at half-maximal activity (AC50) in experiment [2] was 13.2 µM (active).
With `Cc1oc(-c2ccccc2)nc1CCOc1ccc(C[C@H](Nc2ccccc2C(=O)c2ccccc2)C(=O)O)cc1`, the molecule was called inactive in [7], in experiment [2] and in [9]. Moreover, the results for the AC50 in experiment [8] and in experiment [3] were 8.25 µM (active) and 1.17 µM (active), respectively.
`OCCC(F)(F)C(F)(F)C(F)(F)C(F)(F)C(F)(F)C(F)(F)F`: the AC50 in [2] is 6.15 µM (active).
Turning to `Oc1cc2ccccc2c2ccccc12`, the AC50 in experiment [1] was 0.235 µM (active); in experiment [7], 6.68 µM (active); in experiment [2], 0.872 µM (active); in experiment [8] it was 6.88 µM (active); in [5], 12.6 µM (active). For the same molecule, in experiment [9], the call was inactive.
Take `CCCCCCCCOC(=O)CCCCCCCCC(=O)OCCCCCCCC`: in [4], the molecule was called inactive.
Regarding `Cc1cc(C)c(O)c(C)c1`, in experiment [2], the molecule was classed as inactive.
Still for that read-out and setting: in the case of `O=[N+]([O-])c1ccc(O)cc1` it was “inactive”.
Regarding `NC(=O)N1C(=O)C(C(=O)c2cc(Cl)cs2)c2cc(F)c(Cl)cc21` (centres undefined), the concentration at half-maximal activity (AC50) is 15.7 µM (active) in experiment [1] and 0.139 µM (active) in experiment [3]. Further, the call in experiment [7], in experiment [2] and in [8] was inactive.
For `CCCCCCCCCCCCc1ccccc1S(=O)(=O)O`, the AC50 in experiment [1] was 5.06 µM (active); in experiment [4] it was 29.1 µM (active); in [3], 2.23 µM (active); in experiment [6], 40.2 µM (active).
With `COCC(C)OCC(C)O` (centres undefined), in [10], the molecule was classed as inactive.
`O=C(OCCOCCOC(=O)c1ccccc1)c1ccccc1`: the figures for the half-maximal activity concentration (AC50) in experiment [1] and in experiment [2] were 15.3 µM (active) and 7.94 µM (active), respectively.
Consider `O=C(O)c1ccccc1C(c1ccc(O)cc1)c1ccc(O)cc1`, for which the concentration at half-maximal activity (AC50) in [2] is 5.38 µM (active).
Regarding `CCC(=C(c1ccc(O)cc1)c1ccc(OCCN(C)C)cc1)c1ccccc1`, the half-maximal activity concentration (AC50) in experiment [2] was 3.91 µM (active); in experiment [3], 16.1 µM (active). Moreover, the molecule was called inactive in [4].
For the molecule `O=C(O)Cc1cc(I)c(Oc2cc(I)c(O)c(I)c2)c(I)c1`, the molecule was classed as inactive in experiment [7], in [2] and in [3].
Turning to `CC(=O)NC1(c2cccc(F)c2)CCN(CC[C@@]2(c3ccc(Cl)c(Cl)c3)CN(c3ccccc3)C(=O)CO2)CC1`, the half-maximal activity concentration (AC50) in experiment [1] was 6.63 µM (active); in [7], 1.78 µM (active); in experiment [2] it was 1.79 µM (active).
In the case of `Cc1cc(CCN2CCN(c3nsc4ccccc34)CC2)cc2c1NC(=O)CC2(C)C`, the half-maximal activity concentration (AC50) in experiment [1] is 10 µM (active); in experiment [2], 4.35 µM (active).
On to `CCCCCCCCCCCCCCCS(=O)(=O)Oc1ccccc1`, for which, in experiment [2], the AC50 was 5 µM (active).
Turning to `CC1=C(/C=C/C(C)=C/C=C/C(C)=C/C(=O)O)C(C)(C)CCC1`, the molecule was called inactive in [2].
On to `CC[C@H](c1ccc(O)cc1)[C@@H](CC)c1ccc(O)cc1`, for which the concentration at half-maximal activity (AC50) in experiment [1] was 0.295 µM (active); in [2] it was 5.22 µM (active).
